Source: PubChem BioAssay AID1851 (National Center for Advancing Translational Sciences (NCATS), 2009)
“And” between values parts separate entries of the source, which are not always exact repeats. Identical values can stand only once. Among all 16,000 compounds or so, about 2,600 (16%) were called active. Not shown: some 20% with an inconclusive outcome. The list is a sample of the results. Unmarked numbers belong to inactive results. Calls come from the whole dose curve; as a rule, active = well fitted curve in the direction sought with a large enough effect; inconclusive = small, poorly fitted or top-dose-only effect, or effect the other way; inactive = no such curve, though single readings can be large or run the other way. Square brackets hold non-standard residues; d marks the D form. Peptide text beside a SMILES is read from it.

target: Cytochrome P450 2D6 (Homo sapiens) (UniProt P10635); test: Cytochrome panel assay with activity outcomes; settings: recombinant CYP, pro-luciferin dealkylation, luminescence, p450-cyp2d6; series mostly up to 57.1 µM
% is set by controls: 0 for no effect and ±100 for the full control effect.

Cytochrome P450 2D6 (Homo sapiens), sequence (P10635 whole entry, looked up): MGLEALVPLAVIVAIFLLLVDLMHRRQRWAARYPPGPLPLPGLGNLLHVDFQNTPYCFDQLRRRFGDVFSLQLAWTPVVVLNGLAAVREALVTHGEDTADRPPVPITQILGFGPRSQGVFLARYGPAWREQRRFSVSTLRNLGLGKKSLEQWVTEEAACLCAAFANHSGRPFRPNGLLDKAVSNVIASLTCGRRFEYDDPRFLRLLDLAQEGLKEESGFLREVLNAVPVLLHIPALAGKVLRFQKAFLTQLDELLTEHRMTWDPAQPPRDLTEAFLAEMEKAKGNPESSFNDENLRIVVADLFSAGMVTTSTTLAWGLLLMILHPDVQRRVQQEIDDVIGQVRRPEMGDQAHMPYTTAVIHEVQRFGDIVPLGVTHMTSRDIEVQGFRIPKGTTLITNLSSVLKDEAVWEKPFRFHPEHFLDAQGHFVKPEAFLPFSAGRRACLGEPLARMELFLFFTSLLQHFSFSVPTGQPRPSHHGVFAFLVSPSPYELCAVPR

| SMILES | AC50 | activity, negative = inhibition |
| --- | --- | --- |
| O=S(=O)(c1ccc(F)cc1)N1CC2CCCN2c2ccc(C(F)(F)F)cc21 (stereo not given) | inactive | – |
| Cn1ncc(Cl)c1C(=O)Nc1cccnc1 | inactive | – |
| Cc1ccc(-n2nnnc2Sc2nc([N+](=O)[O-])nn2C)cc1C | inactive | – |
| N#Cc1nc(COc2ccccc2Cl)oc1NCc1ccco1 | 2820 nM (active) | – |
| CC1Cc2ccccc2N1C(=O)Cn1cc([N+](=O)[O-])cn1 (stereo not given) | inactive | – |
| C[C@@H]1C[C@H](OC(=O)c2ccccc2O)CC(C)(C)C1 | inactive | – |
| Cn1c(=O)c(-c2ccc(Cl)cc2)nc2cncnc21 | inactive | – |
| CCNc1ncc2nc(-c3cn(C)c4ccccc34)c(=O)n(Cc3cccs3)c2n1 | inactive | – |
| CCC(C(=O)N1CCOCC1)n1c(C(=O)OC)cc2occc21 (stereo not given) | inactive | – |
| CCC1CCCCN1CCn1c(=S)[nH]c2cc(OC)c(OC)cc2c1=O (stereo not given) | 178 nM (active) | – |
| N[C@H](CO)C(=O)NCC(=O)O (H-[dS]-Gly-OH) | – | -2.94% [at 11.4 µM] |
| O=C(CC1C(=O)N(c2ccc(Cl)cc2)C(=S)N1CCc1ccncc1)Nc1ccc(F)cc1 (stereo not given) | 2240 nM (active) | – |
| COc1ccc2c3c(ccc2c1)N[C@H](C(=O)O)CC3 | – | 3.59% [at 11.4 µM] |
| COC(=O)N1CCC2(CCN(Cc3nccs3)CC2)CC1 | inactive | – |
| Nc1ccc(O)c(C(=O)O)c1 | inactive | – |
| COc1ccc(NC(=O)N2CCCC3(CCN(C(=O)c4ccco4)CC3)C2)cc1 | inactive | – |
| COc1ccc(Cc2nnc(NC(=O)c3ccco3)s2)cc1 | inactive | – |
| O=C(CN(Cc1ccco1)C(=O)c1cccc(Cl)c1)Nc1c(Cl)cc(Cl)cc1Cl | 7080 nM (active) | – |
| O=C(Cc1ccccc1)NC(=S)Nc1cc(C(F)(F)F)ccc1Cl | inactive | – |
| Cn1sc(NC(=O)c2ccccc2)nc1=O | inactive | – |
| Cc1ccc(-c2nc3ncccn3c2NC(=O)C2CC2)cc1 | inactive | – |
| O=C(NNc1cccc(Cl)n1)Nc1ccccc1Cl | inactive | – |
| COc1ccccc1C1/C(=C(/O)c2ccccc2)C(=O)C(=O)N1CCO (stereo not given) | inactive | – |
| CO[C@H]1COC(=O)C/C=C\[C@@H](C)[C@H](OC)COC(=O)CCC[C@@H]1C | – | 17.9% [at 11.4 µM] |

| SMILES | AC50 | activity, negative = inhibition |
| --- | --- | --- |
| Cn1c(=O)[nH]c(=O)c2c1nc(NCCCO)n2CCCc1ccccc1 | inactive | – |
| Cn1c(=O)n(CCC(=O)O)c2ccccc21 | inactive | – |
| O=C(Cc1ncc(C(F)(F)F)cc1Cl)Nc1cccc(Br)c1 | 398 nM (active) | – |
| Cc1cc(C)n2nc(SCc3cc(=O)oc4ccc5ccccc5c34)nc2n1 | inactive | – |
| Cc1nc2ccccc2nc1SCC(=O)N1CCC(C)CC1 | inactive | – |
| COCc1nnc(NC(=O)c2ccc(S(=O)(=O)N3CCCCCC3)cc2)o1 | inactive | – |
| Cn1cc(-c2nc3cncnc3n(Cc3ccccc3Cl)c2=O)c2ccccc21 | inactive | – |
| Cc1cc(Cc2cc(C)cc(C(C)(C)C)c2O)c(O)c(Cc2cc(C)cc(C(C)(C)C)c2O)c1 | – | -2.96% [at 11.4 µM] |
| CCC#CCOCC(=O)Nc1ccccc1 | inactive | – |
| CC12CCC(C(=O)Nc3ncc([N+](=O)[O-])s3)(OC1=O)C2(C)C (stereo not given) | inactive | – |
| Cc1ccc(C2CC(=O)c3cnc(N4CCc5ccccc5C4)nc3C2)cc1 (stereo not given) | inactive | – |
| Cc1cc(/C=N\NC(=O)c2cccs2)c(C)n1-c1ccc2ncccc2c1 | inactive | – |
| COc1ccc(NC(=O)c2cc(-c3ccccc3Cl)no2)cc1 | inactive | – |
| CC1CCN(CCOc2cc(Cl)ccc2Cl)CC1 | 447 nM (active) | – |
| O=c1ncn(-c2ccccc2F)c2ncccc12 | inactive | – |
| Cc1cccc(N(NC(=O)C(C)(C)O)C(=O)c2ccccc2)c1 | inactive | – |
| O=C1Nc2cc(Cl)c(Cl)cc2N(O)N1c1ccc(Cl)c(Cl)c1 | inactive | – |
| CC1(C)O[C@@H]2C[C@H]3[C@H]4C[C@H](F)C5=CC(=O)CC[C@]5(C)[C@@H]4[C@H](O)C[C@]3(C)[C@]2(C(=O)CO)O1 | inactive | – |
| O=C(Cn1ccc(=O)[nH]c1=O)Nc1ccc(C(=O)O)c(O)c1 | – | -2.13% [at 11.4 µM] |
| CCOC(=O)c1cnc2cc(-c3ccc(C(C)(C)C)cc3)nn2c1N | inactive | – |
| C=CC[C@@H]1C=C[C@H](O/N=C(\C)CCN2CCc3nc(-c4ccccc4)c(-c4ccccc4)cc3C2)[C@H](CO)O1 | – | 0.49% [at 11.4 µM] |
| COC(=O)N[C@H](c1ccccc1)[C@@]1(C)C[C@@H]1[C@@H](C)C(=O)Nc1ccc2ccccc2c1 | 31.6 nM (active) | – |
| COc1ccc2c(c1)N(C[C@@H](C)CN(C)C)c1ccccc1S2 | 63.1 nM (active) | – |
| Cc1noc(C)c1C(=O)N1CCC[C@@]2(CCN(Cc3ccccc3)C2)C1 | 7940 nM (active) | – |

| SMILES | AC50 | activity, negative = inhibition |
| --- | --- | --- |
| Cn1cccc1C(=O)N1CCC[C@@]2(CCN(c3ccncc3)C2)C1 | inactive | – |
| O=C(Nc1cccc(Cl)c1)N1CCN2C(=O)c3ccccc3C12c1ccccc1 (stereo not given) | 10000 nM (active) | – |
| O=C(/C=C\c1ccc(O)c(O)c1)O[C@@H](Cc1ccc(O)c(O)c1)C(=O)O | inactive | – |
| Cc1cc(C)c2nc(-c3ccccn3)cc(C(=O)Nc3ccc(S(=O)(=O)Nc4cc(C)on4)cc3)c2c1 | inactive | – |
| COC(=O)c1cc2c(ccn2-c2ccc(F)cc2)n1C(C)C | inactive | – |
| O=C(COc1ccc([N+](=O)[O-])cc1)NN=C1CCCC1 | inactive | – |
| CCOCC(=O)Nc1cc(C(=O)Nc2cccc(C)c2C)ccc1Cl | inactive | – |
| Cc1nc2cnc(Oc3ccccc3)nc2n(-c2ccccc2)c1=O | inactive | – |
| Cn1c(C(=O)O)c(CC(=O)NCc2cccnc2)c2ccccc21 | inactive | – |
| CCOc1cc(/C=N/NC(=O)CN2CCCCC2)ccc1OCc1ccccc1 | inactive | – |
| COCC(=O)N1CCC2(CC1)CN(Cc1ccc(C#N)cc1)C2 | inactive | – |
| O=C(c1cc(C(F)(F)F)cc(C(F)(F)F)c1)N1CCC[C@@]2(CCN(Cc3nccs3)C2)C1 | inactive | – |
| CC(=O)Oc1ccccc1C(=O)Oc1ccccc1C(=O)O | inactive | – |
| N#C/C(=C\c1cc(Cl)cc(Cl)c1O)C(=O)NC1CCCCC1 | inactive | – |
| Cc1cc(C(=O)N[C@H](c2ccccc2)[C@@]2(C)C[C@@H]2[C@@H](C)C(=O)Nc2ccc3ccccc3c2)n(C)n1 | 39.8 nM (active) | – |
| COc1cnc(-c2ccccn2)nc1Oc1ccc(Cl)c2ccccc12 | inactive | – |
| CCS(=O)(=O)N1CCC(C(=O)NCc2ccco2)CC1 | inactive | – |
| O=c1n(-c2ccccc2)c(=O)n2n1CC[C@H]1/C(=N\OC[C@@H](O)COCc3ccco3)[C@H]3O[C@@H]3[C@@H](O)[C@@H]12 | – | 0.6% [at 11.4 µM] and 20% [at 11.4 µM] |
| OC(COCC1COc2ccccc2O1)CN1CCN(c2ccccc2F)CC1 (stereo not given) | 2240 nM (active) | – |
| CCCCCc1nnc(NC(=O)C(=O)OCC)s1 | inactive | – |
| COc1ccc(-c2cnnn2-c2ccc(NC(=O)c3ccco3)cc2)cc1OC | 10000 nM (active) | – |
| O=C(O)/C=C\C(=O)N1Cc2cc3ccccc3nc2C1 | – | -1.33% [at 11.4 µM] |
